Here are results for 14 molecules from PubChem BioAssay (EPA / NIEHS).

Activity calls are given as the source filed them. Rule for the calls: active = hit-call score of the fitted dose curve at least 0.9, where 1 is the maximum; inactive = score below 0.9.

Read-out in the assay: Matrix Metallopeptidase 1 (MMP1), MMP1 (gene 4312)
The assay can be described thus: BSK_BF4T_MMP1: BioMAP Diversity Plus: BF4T Assay for Matrix Metallopeptidase 1 (MMP1) Biomarker Activity (AID 2284270). The conditions noted are these: primary human bronchial epithelial cells with fibroblasts. As to the method:
BSK_BF4T is a cell-based, multiplexed-readout assay that uses bronchial epithelial cells and dermal fibroblasts, a human vascular primary cell, with measurements taken at 24 hours after chemical dosing in a microplate: 96-well plate.BSK_BF4T_MMP1 is an assay component measured in the BSK_BF4T assay. It measures MMP-1 antibody related to regulation of gene expression using ELISA technology.Data from the assay component BSK_BF4T_MMP1 was analyzed at the endpoint, BSK_BF4T_MMP1, in the positive analysis fitting direction relative to DMSO as the negative control and baseline of activity. Using a type of binding reporter, gain or loss-of-signal activity can be used to understand protein changes. To generalize the intended target to other relatable targets, this assay endpoint is annotated to the 'protease' intended target family, where the subfamily is 'matrix metalloproteinase'.
The levels of cell surface (or secreted, indicated by the prefix "s") biomarker endpoints were measured by ELISA. Overt cytotoxicity to cells in confluent adherent cultures (all systems other than the BT system) was assessed by measuring total protein levels using sulforhodamine B (SRB) staining in parallel cultures at the time of biomarker measurements, indicated as SRB endpoints. For proliferation assays for adherent cell types, individual cell types are cultured at sub-confluence and relative cell numbers quantified by SRB staining at time points optimized for each system (48 h: 3C and CASM3C systems; 72 h: BT and HDF3CGF systems; 96 h: SAg system). SRB was performed by staining cells with 0.1% SRB after fixation with 10% TCA and reading wells at 560 nm.Viability and proliferation of PBMC (T cells) was quantified by Alamar Blue reduction for the SAg and BT systems. For PBMC viability (referred to as PBMC Cytotoxicity within the assay endpoint names), cells were plated (75,000/well in a 96-well plate) and then chemical samples added for 1 h before addition of activators, SEB and TSST-1 (20 ng/mL final concentration each). Cells were incubated for 90 h. Then, Alamar Blue (20 uL/well) (Invitrogen, Cat DAL1100) was added for 6 h, and the plates were read with a fluorescence microplate reader at 546/580 nm (excitation/emission). For PBMC proliferation, cells were plated and activated as above but incubated for only 16 h prior to addition of Alamar Blue. Plates were read after 6 h.
`O=C(O)C(F)(OC(F)(F)C(F)(F)C(F)(F)F)C(F)(F)F` (centres undefined): the result was inactive.

For `COC(=O)C(F)(F)C(F)(F)OC(F)(C(F)(F)F)C(F)(F)OC(F)=C(F)F` (centres undefined), the outcome was inactive.

As for `OCC(F)(F)OC(F)(F)C(F)(F)OC(F)(F)C(F)(F)OC(F)(F)F`, the result was inactive.

For the molecule `O=S(=O)(F)C(F)(F)C(F)(F)C(F)(F)C(F)(F)C(F)(F)C(F)(F)C(F)(F)C(F)(F)F`, the result was inactive.

For `O=C(O)C(F)(F)C(F)(F)C(=O)O`, the result was inactive.

Consider `FC(F)(F)C(F)(C(F)(F)F)C(F)(F)C(F)(F)CC1CO1` (centres undefined), for which the result was inactive.

For the molecule `O=C(O)C=CC(F)(C(F)(F)F)C(F)(F)F`, the result was inactive.

In the case of `C=CC(=O)OCC(F)(F)C(F)F`, the result was inactive.

With `O=C(O)C(F)(F)OC(F)(F)C(F)(F)OC(F)(F)C(=O)O`, the outcome was inactive.

In the case of `NC(=O)C(F)(F)C(F)(F)F`, the result was inactive.

With `O=C(O)C(F)(F)OC(F)(F)C(F)(F)OC(F)(F)F`, the result was inactive.

Regarding `CC(O)C(F)(F)C(F)(F)F` (centres undefined), the outcome was inactive.

On to `OCC(F)(F)OC(F)(F)C(F)(F)OC(F)(F)CO`, for which the outcome was inactive.

On to `OCC(F)(F)OC(F)(F)C(F)(F)OC(F)(F)C(F)(F)OC(F)(F)CO`, for which the outcome was inactive.
